# Experimental data taken from ChEMBL document CHEMBL4513216, “Probing the Open Global Health Chemical Diversity Library for Multistage-Active Starting Points for Next-Generation Antimalarials” (ACS Infect Dis, 2020).
# Hit rate of the full screen: of about 69,000 compounds, about 8,600 (12%) showed an effect of 50% or more. What follows is part of a selection rich in strong results, with near analogues and random picks from the rest.
# System: Plasmodium berghei
# Assay: Screen against P. berghei liver stage (PbLuc), transformed with Luciferase, at 10uM
# Type: functional, HepG2
# Details: tested at 10 uM
row,Compound,INHIBITION [%]
1,CN(C)c1ncc2c(n1)N(C)CCN(CC1CC1)C2=O,21.9
2,Cc1cc(C(F)F)nn1C(C)C(=O)NCc1ncc[nH]1 (centres undefined),-1.21
3,CCc1cc(N2CCN(c3ccc(Cl)cn3)CC2)n2nccc2n1,81.2
4,Cc1[nH]ccc1C(=O)N1CCCN1C(=O)OC(C)(C)C,14.3
5,COc1ccccc1CNC(C)c1ccc(-n2ccnc2)cc1 (centres undefined),70.3
6,CCc1ncc(C(=O)N(C)C2Cc3ccccc3C2)cn1,-98.6
7,O=C(c1ccc(Oc2cccnc2)cc1)N1CCN(CCO)CC1,40.6
8,O=C1COc2cc(C(=O)NS(=O)(=O)c3ccc(F)c(F)c3)ccc2N1,41.5
9,O=c1[nH]c2cc3c(cc2cc1CN1CCCC1c1ccccn1)OCO3 (centres undefined),6.94
10,CN1[C@@H](C(=O)NCC2CC2)C[C@@H]2CN(Cc3ccsc3)C[C@@H]21,-9.74
11,CC(=O)N1CCOC2(CCN(C(=O)C3CC3)CC2)C1,85.6
12,O=C(CSC1CCc2ccccc2NC1=O)Nc1ccc(CCO)cc1 (centres undefined),-10.8
13,NC(=O)C1CCN(c2nc3nccc(-c4cccnc4)c3c(=O)[nH]2)CC1,47.4
14,O=C(CCc1ccc(F)cc1)NCc1ccnc(NC2CC2)c1,53.3
15,COc1ccc(CN(C)C(=O)NC(C)c2nncn2C)cc1F (centres undefined),-24.7
16,CC(=O)c1cn(CCC(=O)NCCCC(=O)O)c2ccccc12,-10.2
17,COC(=O)CCSc1nncn1-c1ccc(OC)nc1,22.6
18,N#Cc1cc(NC(=O)c2ccsc2)ccc1N1CCC(O)CC1,35.1
19,CNC(=O)[C@@H]1[C@H]2CNCCN2C[C@H]1c1ccccc1,11.6
20,Cc1nc(CN2Cc3nccn3CC(CN3CCCC3)C2)cs1 (centres undefined),-29.3
21,Cc1nccn1CCCNc1ccc(Cl)c(C#N)n1,-9.39
22,COCC1CN(c2ncccn2)Cc2cnn(CC3CC3)c21 (centres undefined),84.2

row,Compound,INHIBITION [%]
1,COC[C@@]12CC[C@@H](N3CCOCC3)C[C@H]1CCN(c1ncccn1)C2,53.5
2,CC(=O)NCc1noc2c1CN(CCN1CCCC1)CC2,39.3
3,CN(C)[C@@H]1CCN(c2ncccn2)[C@H]1Cc1cccnc1,-31.4
4,CC(C)N1CCC(c2ccnc3c(C(=O)N4CCOCC4)ncn23)CC1,12.7
5,CC(C)N1CCOC(CC(=O)N2CC(c3ccncc3)C2)C1 (centres undefined),31.2
6,O=C(CCn1cccc1)N1CCc2[nH]nc(COc3ccccc3)c2C1,34.7
7,CC(NCc1cnc(C2CCC2)s1)c1ccc(-n2cccn2)cc1 (centres undefined),59.4
8,CNCC(=O)N1CC(c2cc(Nc3nc(C)cs3)nc(C)n2)C1,-47.8
9,Cc1cccc(C(=O)Nc2c(C(=O)N(C)C)nn(C)c2C)c1,35
10,Brc1ccc2[nH]c3c(c2c1)CCCC3c1nn[nH]n1 (centres undefined),0.0996
11,CCOC(=O)NCCC(O)c1ccoc1 (centres undefined),52.1
12,COc1ncccc1CNC(=O)Nc1cc(C)nn1C,29.7
13,CCN(CC)c1nc2ccsc2c(=O)n1CCC(=O)NCc1ccco1,55.7
14,O=C(N[C@@H]1CN[C@H]2CCCO[C@H]21)c1cnccn1,52
15,Cn1cc(S(=O)(=O)NC(=O)C2(c3cccc(Cl)c3)CC2)cn1,-6.94
16,Cc1csc(N2CCN(Cc3ccccn3)CC2C)n1 (centres undefined),2.3
17,O=c1oc(-c2cccs2)nn1CC(O)c1ccccc1 (centres undefined),0.547
18,CCn1cnnc1CCNc1nc(C)cc(C)c1C#N,32.775
19,CC(c1nc(C2CC2)no1)N1CCN(CCc2ccncc2)CC1 (centres undefined),-45.9
20,Cc1ccc(CN2CCC3(CC2)OC(C(=O)N(C)C)c2ccccc23)o1 (centres undefined),34
21,NCC1CCC(c2c(C(=O)NCCO)sc3ccccc23)CC1 (centres undefined),-11.4
22,CC(C#N)CSc1ccccc1NCC(=O)Nc1ccccc1 (centres undefined),26.5

row,Compound,INHIBITION [%]
1,O=C1CCNc2ncc(-c3ccccc3Cl)cc2CN1C1CC1,50.2
2,CN1CC(=O)N(c2ccccc2)CC12CCN(C(=O)CC1CC1)C2 (centres undefined),4.68
3,CN(Cc1cnccn1)c1cncc(Br)c1,45.9
4,Cc1ccc(-n2ccnc2-c2cn(C3CCNCC3)nn2)c(Cl)c1,45.8
5,CC(C)N1CCC(c2nc3ccc(-c4ccnn4C)cn3n2)CC1,8.52
6,Cc1ccc2[nH]c(=O)cc(C(=O)NCCCn3nccc3C3CC3)c2c1,-7.16
7,COCCNc1ccc(CC2CCNC2)cn1 (centres undefined),-26.2
8,CS(=O)(=O)c1cn[nH]c1C1CCCCN1C(=O)Cc1cccnc1 (centres undefined),-5.71
9,CCN(CC)S(=O)(=O)N1C[C@@H](c2ccccc2)[C@H]2[C@H]1CCCCCN2C,51.7
10,Cc1ccc(C(=O)NS(=O)(=O)c2cc(Br)ccc2C)c(=O)[nH]1,25.6
11,COc1ccccc1C(=O)NS(=O)(=O)c1cccc(C#N)c1,25.1
12,COCCN1CCOCC12CCN(c1ccc(C#N)cc1)CC2,49.7
13,Cc1nn(C)c(C)c1-c1cnc(C2CCCN(S(C)(=O)=O)C2)cn1 (centres undefined),-6.92
14,CCC(C(=O)NCc1ccn(-c2ccc(F)cc2)n1)N1CCCC1=O (centres undefined),2.82
15,CCc1noc(C(C)N2CCN(C)CC2)n1 (centres undefined),-5.25
16,c1ccc(-c2cccc(N3CCC(NCCc4cscn4)CC3)c2)cc1,69.9
17,O=c1[nH]c(-c2ccncc2)ncc1-c1ccnc(NC2CC2)n1,18.9
18,OC1(CNCCc2csc(-c3ccncc3)n2)CCCNC1 (centres undefined),-15
19,CCc1noc(C)c1C(=O)N1CCC(c2[nH]ncc2S(C)(=O)=O)C1 (centres undefined),35.2
20,CN(C(=O)c1ccn(C)n1)[C@@H]1CCC[C@@H](Oc2ccccc2)[C@@H]1O,35.2
